How the values were obtained:
Assay in all cases: log2 ratio of Biotin-Ahx-Ub-VS probe labelling (fragment/DMSO); higher = less target engagement (more negative = stronger competition), active = hit call of the paper (q ≤ 0.05, log2 ratio ≤ -1)
Conditions in all cases: compound concentration: 200 uM; treatment time: 3 h
USP19 = biological target: T1, USP19 (UniProt O94966)
T1 sequence (whole entry): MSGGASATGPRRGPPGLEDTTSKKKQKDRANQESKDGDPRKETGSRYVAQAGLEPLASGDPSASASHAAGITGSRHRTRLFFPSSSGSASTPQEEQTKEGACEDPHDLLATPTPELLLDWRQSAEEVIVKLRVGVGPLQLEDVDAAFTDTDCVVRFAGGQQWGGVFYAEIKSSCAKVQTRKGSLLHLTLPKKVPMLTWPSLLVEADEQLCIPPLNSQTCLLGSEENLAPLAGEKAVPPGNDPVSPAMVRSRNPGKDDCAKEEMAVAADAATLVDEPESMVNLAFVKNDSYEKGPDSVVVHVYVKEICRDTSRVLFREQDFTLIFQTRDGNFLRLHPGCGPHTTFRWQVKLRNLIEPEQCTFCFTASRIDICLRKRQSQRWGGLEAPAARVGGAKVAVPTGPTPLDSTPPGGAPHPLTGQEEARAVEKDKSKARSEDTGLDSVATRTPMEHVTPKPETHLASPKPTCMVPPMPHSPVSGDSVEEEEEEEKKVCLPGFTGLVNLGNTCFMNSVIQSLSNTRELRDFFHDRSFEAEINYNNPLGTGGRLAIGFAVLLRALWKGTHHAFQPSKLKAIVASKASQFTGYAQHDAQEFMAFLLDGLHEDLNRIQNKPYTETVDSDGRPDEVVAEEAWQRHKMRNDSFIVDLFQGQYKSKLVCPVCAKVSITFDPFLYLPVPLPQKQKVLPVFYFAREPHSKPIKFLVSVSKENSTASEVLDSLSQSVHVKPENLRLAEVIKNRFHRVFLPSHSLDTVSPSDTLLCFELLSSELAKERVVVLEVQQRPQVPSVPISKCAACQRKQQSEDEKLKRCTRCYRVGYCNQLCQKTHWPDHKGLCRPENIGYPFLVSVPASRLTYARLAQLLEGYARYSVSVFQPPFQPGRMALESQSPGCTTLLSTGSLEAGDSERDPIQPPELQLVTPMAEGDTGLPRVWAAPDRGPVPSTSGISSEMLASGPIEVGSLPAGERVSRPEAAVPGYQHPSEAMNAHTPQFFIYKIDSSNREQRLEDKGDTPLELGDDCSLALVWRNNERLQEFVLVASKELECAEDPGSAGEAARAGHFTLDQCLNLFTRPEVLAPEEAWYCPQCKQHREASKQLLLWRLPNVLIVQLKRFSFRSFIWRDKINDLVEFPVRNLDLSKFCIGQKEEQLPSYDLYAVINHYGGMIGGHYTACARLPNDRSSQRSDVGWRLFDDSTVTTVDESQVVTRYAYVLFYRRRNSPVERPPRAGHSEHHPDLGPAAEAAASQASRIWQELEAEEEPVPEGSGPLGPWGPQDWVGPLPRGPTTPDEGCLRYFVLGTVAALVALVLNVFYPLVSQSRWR
How it was run: (§1)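 Labelling with Biotin-Ahx-Ub-VS (0.5 µM final, 1 h) followed a 3 h triplicate treatment of HEK293T lysate (495 µg per sample, Tris/CHAPS/IGEPAL buffer with protease inhibitors) with fragment at 200 µM or vehicle. Labelled DUBs were NeutrAvidin-enriched, digested with LysC and trypsin, and run by diaPASEF LC-MS/MS. The values, average log2 fragment/vehicle ratios by unpaired t-test, come from global-median-normalised Spectronaut label-free quantities. Proteins with ≥2 unique peptides were used.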

USP24 = USP24 (UniProt Q9UPU5)
How it was run: as §1

USP25 = biological target: T2, USP25 (UniProt Q9UHP3)
T2 sequence (whole entry): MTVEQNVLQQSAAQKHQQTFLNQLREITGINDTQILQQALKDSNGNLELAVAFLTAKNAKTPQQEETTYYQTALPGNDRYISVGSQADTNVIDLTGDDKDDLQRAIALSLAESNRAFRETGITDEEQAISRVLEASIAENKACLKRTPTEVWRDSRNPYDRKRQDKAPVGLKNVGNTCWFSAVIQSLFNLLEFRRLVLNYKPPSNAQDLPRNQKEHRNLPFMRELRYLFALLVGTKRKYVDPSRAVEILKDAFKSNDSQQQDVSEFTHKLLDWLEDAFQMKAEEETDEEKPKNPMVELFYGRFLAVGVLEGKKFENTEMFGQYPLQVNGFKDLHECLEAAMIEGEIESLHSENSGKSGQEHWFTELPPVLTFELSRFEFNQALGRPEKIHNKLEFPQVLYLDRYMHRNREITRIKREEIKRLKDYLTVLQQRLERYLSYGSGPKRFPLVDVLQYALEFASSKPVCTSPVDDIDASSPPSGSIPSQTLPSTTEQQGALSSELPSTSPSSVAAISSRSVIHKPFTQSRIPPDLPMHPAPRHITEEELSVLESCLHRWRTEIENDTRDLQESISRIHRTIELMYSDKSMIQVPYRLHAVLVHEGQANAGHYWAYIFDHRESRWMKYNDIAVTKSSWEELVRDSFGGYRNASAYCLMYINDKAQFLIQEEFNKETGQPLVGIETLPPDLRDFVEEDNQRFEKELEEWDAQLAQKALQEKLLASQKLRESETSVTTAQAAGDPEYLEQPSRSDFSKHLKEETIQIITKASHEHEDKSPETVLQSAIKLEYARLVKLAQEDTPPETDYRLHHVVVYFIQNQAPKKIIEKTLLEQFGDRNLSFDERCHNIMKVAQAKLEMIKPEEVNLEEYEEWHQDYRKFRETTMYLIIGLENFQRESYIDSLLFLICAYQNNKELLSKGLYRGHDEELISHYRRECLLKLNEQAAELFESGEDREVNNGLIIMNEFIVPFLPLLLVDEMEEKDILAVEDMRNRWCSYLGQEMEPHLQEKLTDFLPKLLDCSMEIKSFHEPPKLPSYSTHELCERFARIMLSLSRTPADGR
How it was run: as §1

USP28 = biological target: T3, USP28 (UniProt Q96RU2)
T3 sequence (whole entry): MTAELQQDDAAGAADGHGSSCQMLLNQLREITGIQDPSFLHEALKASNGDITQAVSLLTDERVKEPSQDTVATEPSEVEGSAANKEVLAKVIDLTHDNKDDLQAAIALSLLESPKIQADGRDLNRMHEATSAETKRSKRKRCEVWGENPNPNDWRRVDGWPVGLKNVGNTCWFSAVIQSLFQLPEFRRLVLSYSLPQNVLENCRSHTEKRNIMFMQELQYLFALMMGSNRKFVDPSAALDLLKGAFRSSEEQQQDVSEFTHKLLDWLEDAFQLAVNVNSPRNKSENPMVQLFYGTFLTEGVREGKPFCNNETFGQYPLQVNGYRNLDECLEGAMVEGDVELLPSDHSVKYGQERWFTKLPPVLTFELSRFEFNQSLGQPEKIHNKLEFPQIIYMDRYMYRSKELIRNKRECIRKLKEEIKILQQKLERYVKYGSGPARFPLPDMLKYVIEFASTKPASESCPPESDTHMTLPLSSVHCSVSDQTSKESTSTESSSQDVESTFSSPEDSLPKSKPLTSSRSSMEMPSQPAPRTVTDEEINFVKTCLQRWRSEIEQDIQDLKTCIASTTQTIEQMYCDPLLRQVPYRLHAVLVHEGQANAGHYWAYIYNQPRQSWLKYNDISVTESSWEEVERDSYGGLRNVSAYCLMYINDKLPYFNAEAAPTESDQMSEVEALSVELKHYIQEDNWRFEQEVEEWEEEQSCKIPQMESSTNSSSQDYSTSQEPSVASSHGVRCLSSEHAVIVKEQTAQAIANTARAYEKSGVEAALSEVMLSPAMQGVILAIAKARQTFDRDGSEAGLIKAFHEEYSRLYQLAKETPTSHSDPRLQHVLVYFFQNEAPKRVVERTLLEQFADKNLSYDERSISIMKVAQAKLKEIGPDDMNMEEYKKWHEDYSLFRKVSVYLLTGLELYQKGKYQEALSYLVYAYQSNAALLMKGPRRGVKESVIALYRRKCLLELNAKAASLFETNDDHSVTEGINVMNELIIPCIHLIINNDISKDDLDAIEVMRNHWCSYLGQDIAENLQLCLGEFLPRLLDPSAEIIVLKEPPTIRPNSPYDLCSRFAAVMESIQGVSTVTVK
How it was run: as §1

Measured: log2 ratio of Biotin-Ahx-Ub-VS probe labelling

USP24, sequence (Q9UPU5 whole entry): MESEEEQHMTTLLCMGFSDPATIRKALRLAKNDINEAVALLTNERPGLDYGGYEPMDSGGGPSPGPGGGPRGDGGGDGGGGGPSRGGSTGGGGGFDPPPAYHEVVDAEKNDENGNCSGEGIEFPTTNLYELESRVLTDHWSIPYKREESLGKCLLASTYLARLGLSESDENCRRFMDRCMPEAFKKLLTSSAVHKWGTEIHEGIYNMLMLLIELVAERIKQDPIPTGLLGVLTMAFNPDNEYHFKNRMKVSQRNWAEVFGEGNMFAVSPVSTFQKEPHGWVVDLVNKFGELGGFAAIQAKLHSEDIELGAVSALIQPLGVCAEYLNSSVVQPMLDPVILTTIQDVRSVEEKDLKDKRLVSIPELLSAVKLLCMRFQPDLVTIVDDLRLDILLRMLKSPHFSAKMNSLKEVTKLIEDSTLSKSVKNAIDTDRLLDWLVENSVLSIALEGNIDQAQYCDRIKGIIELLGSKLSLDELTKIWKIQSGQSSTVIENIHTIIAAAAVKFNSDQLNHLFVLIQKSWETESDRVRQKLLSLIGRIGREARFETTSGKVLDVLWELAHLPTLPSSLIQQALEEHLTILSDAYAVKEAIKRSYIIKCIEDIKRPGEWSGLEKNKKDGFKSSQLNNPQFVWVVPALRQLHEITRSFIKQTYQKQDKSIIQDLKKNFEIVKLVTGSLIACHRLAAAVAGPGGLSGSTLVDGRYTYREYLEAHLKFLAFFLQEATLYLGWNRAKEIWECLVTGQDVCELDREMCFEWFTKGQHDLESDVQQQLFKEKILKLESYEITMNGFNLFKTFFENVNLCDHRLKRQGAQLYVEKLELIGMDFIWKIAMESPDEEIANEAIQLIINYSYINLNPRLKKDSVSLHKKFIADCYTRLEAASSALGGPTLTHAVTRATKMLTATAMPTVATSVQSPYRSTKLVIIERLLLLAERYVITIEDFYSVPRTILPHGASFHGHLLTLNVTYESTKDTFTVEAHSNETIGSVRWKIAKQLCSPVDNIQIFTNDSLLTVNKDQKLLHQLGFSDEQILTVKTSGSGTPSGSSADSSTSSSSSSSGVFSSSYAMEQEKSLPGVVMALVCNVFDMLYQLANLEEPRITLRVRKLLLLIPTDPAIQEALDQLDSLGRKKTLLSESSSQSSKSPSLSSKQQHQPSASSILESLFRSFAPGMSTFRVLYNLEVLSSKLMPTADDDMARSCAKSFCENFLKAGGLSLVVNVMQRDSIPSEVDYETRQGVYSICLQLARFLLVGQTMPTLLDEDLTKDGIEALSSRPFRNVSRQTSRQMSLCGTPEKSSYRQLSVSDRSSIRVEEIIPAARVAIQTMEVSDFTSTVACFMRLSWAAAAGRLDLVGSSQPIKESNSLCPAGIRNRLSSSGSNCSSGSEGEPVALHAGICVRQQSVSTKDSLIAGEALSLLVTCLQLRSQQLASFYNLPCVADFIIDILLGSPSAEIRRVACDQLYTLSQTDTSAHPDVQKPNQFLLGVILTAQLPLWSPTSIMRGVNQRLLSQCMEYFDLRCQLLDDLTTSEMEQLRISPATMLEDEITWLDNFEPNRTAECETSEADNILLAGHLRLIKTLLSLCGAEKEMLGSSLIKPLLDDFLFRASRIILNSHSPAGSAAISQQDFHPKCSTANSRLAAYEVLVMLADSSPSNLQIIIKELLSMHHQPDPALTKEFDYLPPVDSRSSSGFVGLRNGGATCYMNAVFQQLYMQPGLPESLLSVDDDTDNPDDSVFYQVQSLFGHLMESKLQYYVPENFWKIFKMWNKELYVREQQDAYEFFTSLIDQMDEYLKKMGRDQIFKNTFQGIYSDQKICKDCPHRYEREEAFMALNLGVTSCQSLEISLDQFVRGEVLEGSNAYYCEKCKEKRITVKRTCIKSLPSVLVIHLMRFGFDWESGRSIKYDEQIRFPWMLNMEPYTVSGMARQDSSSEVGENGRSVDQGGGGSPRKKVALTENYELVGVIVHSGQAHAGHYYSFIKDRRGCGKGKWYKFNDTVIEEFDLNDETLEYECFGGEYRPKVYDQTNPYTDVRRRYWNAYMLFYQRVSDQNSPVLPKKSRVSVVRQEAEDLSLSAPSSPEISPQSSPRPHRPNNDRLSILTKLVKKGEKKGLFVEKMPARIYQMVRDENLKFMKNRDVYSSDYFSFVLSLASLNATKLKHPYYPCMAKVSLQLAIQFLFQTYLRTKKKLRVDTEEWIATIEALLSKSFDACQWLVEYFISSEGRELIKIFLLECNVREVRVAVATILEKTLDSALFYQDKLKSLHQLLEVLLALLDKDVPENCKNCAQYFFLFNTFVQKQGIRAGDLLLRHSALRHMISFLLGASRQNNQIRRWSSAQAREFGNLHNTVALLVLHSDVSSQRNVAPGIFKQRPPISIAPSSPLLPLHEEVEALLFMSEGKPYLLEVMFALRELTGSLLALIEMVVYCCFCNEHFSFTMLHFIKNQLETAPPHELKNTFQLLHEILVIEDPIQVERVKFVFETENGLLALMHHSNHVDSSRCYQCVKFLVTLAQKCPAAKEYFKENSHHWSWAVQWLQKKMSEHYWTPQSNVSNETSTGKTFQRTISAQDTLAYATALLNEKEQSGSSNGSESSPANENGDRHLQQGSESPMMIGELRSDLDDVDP

Cl.Cn1ncc2c1CC(NC(=O)CCl)CC2 (centres undefined)
inactive: USP19 0.0381 | USP24 0.0406 | USP25 -0.321 | USP28 -0.758
